Laboratory results as given in PubChem BioAssay.
The source made the active and inactive calls. Unless noted, no rule for the calls is given here.

Assay: inhibitors of Cryptococcus chitosan production, flow cytometry, Cibacron Brilliant Red staining (AID 1347148);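 also: compound exposure lasted three days at 37 degrees C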
Conditions: Cryptococcus neoformans chitosan, stronger effect = lower value; at 10 µM unless noted

SMILES	fold fluorescence
CC(/C=C/C(=O)NO)=C\[C@H](C)C(=O)c1ccc(N(C)C)cc1	17.7 [at 165.4 µM] (inactive)
CCCCC[C@H](O)c1cccc(OCc2ccc3ccccc3n2)c1	5.53 (inactive)
CCCCCCCCCCCCCCCCOC[C@@H](COP(=O)([O-])OCC[N+](C)(C)C)OC	4.86 (inactive)
O=C(NC[C@H]1CCCCN1)c1cc(OCC(F)(F)F)ccc1OCC(F)(F)F	6.98 [at 120.7 µM] (inactive)
CCCCC[C@H](O)CCCC(=O)O	4.65 [at 265.6 µM] (inactive)
O=C(O)CCC/C=C\C[C@H]1[C@H](/C=C/[C@H](O)COc2cccc(Cl)c2)[C@@H](O)C[C@H]1O	4.34 (inactive)
CC(C)COC[C@H](CN(Cc1ccccc1)c1ccccc1)N1CCCC1	8.48 [at 136.4 µM] (inactive)
C=C1/C(=C\C=C2/CCC[C@]3(C)[C@@H]2CC[C@H]3[C@@H](C)CCCC(C)(C)O)C[C@H](O)C[C@H]1O	7.1 (inactive)
CCCCC/C=C\C=C\[C@@H](O)CCCCCCCC(=O)O	5.71 [at 1 µM] (inactive)
COC1=C2C[C@H](C)C[C@@H](OC)[C@@H](O)[C@H](C)/C=C(\C)[C@@H](OC(N)=O)[C@H](OC)/C=C\C=C(/C)C(=O)NC(=CC1=O)C2=O	25.2 [at 89.2 µM] (inactive)
COc1ccc(CC(N)C(=O)N[C@@H]2[C@H](O)[C@@H](n3cnc4c(N(C)C)ncnc43)O[C@H]2CO)cc1 (some centres not stated)	4.82 [at 106 µM] (inactive)
COc1ccc(CCN(C)CCC[C@@](C#N)(c2ccc(OC)c(OC)c2)C(C)C)cc1OC	7.65 [at 110 µM] (inactive)
CCCCC(C)(O)C/C=C/[C@H]1[C@H](CCCCCCC(=O)O)C(=O)C[C@@H]1O (some centres not stated)	3.98 (inactive)
C=C1C(=O)O[C@@H]2C3OC3(C)CC/C=C(\C)CC[C@@H]12 (some centres not stated)	11.6 [at 201.4 µM] (inactive)
COc1cc2c3cc1Oc1c(OC)c(OC)cc4c1[C@H](Cc1ccc(OC(=O)c5ccc([N+](=O)[O-])cc5)c(c1)Oc1ccc(cc1)C[C@H]3N(C)CC2)N(C)CC4	5.83 [at 66 µM] (inactive)
CCCCCCCCCCCCCCCCCCOC[C@@H](COP(=O)([O-])OCC[N+](C)(C)C)OC	5.31 (inactive)
CCCCCCCCCCCCCCC[C@H](O)[C@@H](CO)NC(C)=O	4.64 (inactive)
O=C(O)CCC/C=C\C[C@@H]1C(=O)C[C@H](O)[C@H]1/C=C/[C@H](O)CCc1ccccc1	4.52 (inactive)
CC[C@@H](CO)Nc1nc(NCc2ccccc2)c2ncn(C(C)C)c2n1	9.95 [at 141.1 µM] (inactive)
CN(CCc1ccc(Cl)c(Cl)c1)C[C@H](O)COc1ccc(NS(C)(=O)=O)cc1	3.81 [at 111.8 µM] (inactive)

Assay: modifiers of HSF1 nuclear foci, imaging, Selleck Cancer Library (AID 1347162; in the data active = plate-normalised HSF1 focus index below about 0.46)
Conditions: human cells, at 10 µM; SSMD: measured here: HSF1 foci SSMD mean; cell count: measured here: cell number; plate-normalised HSF1 focus index: stronger effect = lower value

SMILES	plate-normalised HSF1 focus index	cell count	SSMD
CC1=NN(c2ccc(C(=O)O)cc2)C(=O)/C1=C\c1ccc(-c2cc(C)c(C)cc2[N+](=O)[O-])o1	1.07 (inactive)	6690	1.04
CCCCCc1ccc(/C=C/[C@H](O)[C@@H](CO)NC)cc1	1.1 (inactive)	6120	1.63
COc1ccc(Cc2nn3c([C@@H](CCCc4ccccc4)[C@@H](C)O)nc(C)c3c(=O)[nH]2)cc1OC	1.12 (inactive)	7160	2.11
COCCN1C2=C(C(=O)c3ccccc3C2=O)N(Cc2cnccn2)C1C (configuration not stated)	1.13 (inactive)	6910	2.27
CO[C@H]1C[C@@H]2CC[C@@H](C)[C@@](O)(O2)C(=O)C(=O)N2CCCC[C@H]2C(=O)O[C@H]([C@@H](C)C[C@@H]2CC[C@@H](OCCO)[C@H](OC)C2)CC(=O)[C@H](C)/C=C(\C)[C@@H](O)[C@@H](OC)C(=O)[C@H](C)C[C@H](C)/C=C/C=C/C=C/1C	1.15 (inactive)	6750	2.84
OC[C@H]1O[C@@H](n2cnc3c2NC=NC[C@H]3O)CC1O (some centres not stated)	1.17 (inactive)	7070	3.2
NC(=NCCC[C@H](N)C(=O)O)N[N+](=O)O	1.18 (inactive)	7230	2.98
C=C1/C(=C/C=C2\CCC[C@]3(C)[C@@H]([C@H](C)/C=C/[C@@H](C)C(C)C)CC[C@@H]23)C[C@@H](O)C[C@@H]1O	1.07 (inactive)	6600	1.3
CCOC(=O)C1=C(O)C(=O)N(c2ccccc2)C1	1.16 (inactive)	7070	2.7
